# According to PubChem BioAssay:
# Test: small-molecule microarray binders of probe aLefty2, primary screen, biochemical, biotinylated probe, 635/667 nm fluorescence (AID 1094);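 further: score merges spot fluorescence near 667 nm with spot signal-to-noise ratio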
# Details: higher = more signal
row,Compound,composite z-score
1,COC(=O)c1ccc(OC)c(/C=C\CC(CCc2ccccc2)OC(C)=O)c1 (stereo not given),-0.154
2,C[N+](C)(C)CCCC[C@@H]1NC(=O)[C@H]2C[C@@H](C(=O)NCCCCCCN)[C@@H](c3cccc(OCCO)c3)N2C1=O,1.08
3,C/C=C/[C@@H](CCn1cc([C@H](O)c2ccccc2)nn1)[Si](C)(C)c1ccc(OC)cc1,-0.171
4,CCCCCCCCCCC(O)C1C=CC2C(=O)NC(=O)C2N1Nc1ccccn1 (stereo not given),-0.0654
5,COC(=O)[C@@]1(Cc2ccc(F)cc2)[C@H]2c3cc(C(=O)N(C)C)n(CCSCCO)c3C[C@H]2CN1C(=O)c1ccccc1,0.0126
6,CC1CC/C=C\[C@H]2OC34C=CCN(Cc5ccccc5)C(=O)[C@H]3N(CCO)C(=O)[C@@H]4C2C(=O)O1 (stereo not given in full),-0.0042
7,C=C(COC)C(=O)CC[C@H](OC(=O)c1ccccc1-c1ccccc1C(=O)O)c1ccc(OCCO)cc1,-0.117
8,C=CCC(OC(C)=O)[C@@H]1[C@@H](N(Cc2cc3ccccc3o2)C(=O)Cc2ccc(OC)cc2)c2cc(OCCCO)ccc2N1C(=O)c1ccc(-c2ccccc2)cc1 (stereo not given in full),0.0689
9,CC1CC/C=C\[C@H]2OC34C=CCN(c5ccc(Cl)cc5)C(=O)[C@H]3N(C(CO)C(C)C)C(=O)[C@]4(C)C2C(=O)O1 (stereo not given in full),-0.166
10,O=C1O[C@@H](c2ccccc2)[C@@H](c2ccccc2)N2[C@@H](c3ccc(O)cc3)[C@]3(C(=O)Nc4ccc(C#CC5(O)CCCCCC5)cc43)[C@@H](C(=O)N3CCN(c4ncccn4)CC3)[C@H]12,-0.114
11,CC[C@@H]1[C@@H]2C3C(=O)N(CC)C(=O)C3CC(=O)[C@@H]2[C@H](c2ccc(C)cc2)N1S(=O)(=O)c1ccc(C)cc1 (stereo not given in full),-0.128
12,COCCOC(=O)N1C(=O)[C@@]2(c3cc(C#CCCO)ccc31)[C@H](C(=O)NC[C@H](O)c1ccccc1)[C@H]1C(=O)O[C@H](c3ccccc3)[C@H](c3ccccc3)N1[C@@H]2c1ccccc1OCCO,-0.0437
13,C=CCOC(=O)[C@@H]1[C@H]2C(=O)O[C@H](c3ccccc3)[C@H](c3ccccc3)N2[C@H](c2ccc(OCCOC(=O)[C@@H]3C[C@@H]4C(=O)N[C@@H](CCCCNC(C)=O)C(=O)N4[C@@H]3c3ccc(O)cc3)cc2)[C@@]12C(=O)Nc1ccc(I)cc12,-0.0248
14,CC(C)CCC[C@@H](C)[C@H]1CC[C@@]2(C)C3=C(CC[C@]12C)[C@@]1(C)CC[C@H](OC(=O)c2ccc(N)cc2)C(C)(C)C1CC3 (stereo not given in full),-0.19
15,CCCN1C(=O)[C@@H]2Cc3c([nH]c4ccccc34)[C@@H](c3cccc(O)c3)N2C1=O,-0.0823
16,C=CCN1C(=O)[C@@]2(O[C@@H](CCn3cc([C@H](O)c4ccccc4)nn3)[C@H]([Si](C)(C)c3ccc(OC)cc3)[C@H]2C)c2cc(NC(=O)c3ccc(OC)cc3)ccc21,-0.0615
17,COc1ccc([Si](C)(C)[C@@H]2[C@@H](CC(=O)N(CCO)Cc3ccccc3)O[C@]3(C(=O)N(Cc4ccc(N5CCOC5=O)cc4)c4ccccc43)[C@H]2C)cc1,-0.0887
18,COCCOC(=O)N1C(=O)[C@@]2(c3cc(C#Cc4ccc(OC)cc4)ccc31)[C@H](C(=O)N1CCc3cc(OC)c(OC)cc3C1)[C@H]1C(=O)O[C@H](c3ccccc3)[C@H](c3ccccc3)N1[C@@H]2c1ccc(O)cc1,-0.23

row,Compound,composite z-score
1,CC(C)CNC(=O)[C@@]1(C)c2ccccc2C(=O)N(Cc2ccccc2)[C@H]1c1ccc(CO)cc1,0.0397
2,COc1ccccc1CN1C(=O)c2ccccc2[C@](Cc2ccccc2I)(C(=O)NCCN2CCOCC2)[C@@H]1c1ccc(CO)cc1,-0.0028
3,CCCCCCC#C[Si](O[C@H](c1ccccc1)c1cn(Cc2cccc(Cl)c2)nn1)(C(C)C)C(C)C,-0.0719
4,COc1ccc([Si](C)(C)[C@@H]2[C@@H](CCO)O[C@]3(C(=O)N(Cc4ccccc4)c4ccc(N5CCCCC5=O)cc43)[C@H]2C)cc1,-0.0151
5,COC(=O)[C@@]1(Cc2ccc(F)cc2)[C@@H]2[C@@H](CC(=O)[C@H]2CC(=O)C(=O)N2CCCC2)CN1C(=O)c1ccccc1,0.299
6,COCCOC(=O)N1C(=O)[C@@]2(c3cc(C#CCCO)ccc31)[C@H](c1ccc(OCCO)cc1)N1[C@H](c3ccccc3)[C@H](c3ccccc3)OC(=O)[C@H]1[C@@H]2C(=O)N1CCc2cc(OC)c(OC)cc2C1,0.022
7,C=CC[C@]1(C(=O)NCC(O)CO)N=C(c2ccc(OCCCO)cc2)O[C@H]1c1ccccc1N=[N+]=[N-] (stereo not given in full),0.406
8,O=C(O)[C@]1(CCS(=O)(=O)c2ccccc2)N=C(c2ccc(OCCCO)cc2)O[C@@H]1c1ccccc1,0.337
9,[N-]=[N+]=NCc1ccccc1C[C@]1(C(=O)NCCN2CCOCC2)COC(c2ccc(OCCCO)cc2)=N1,0.0004
10,CC(C)C[C@@H]1NC(=O)[C@@H]2C[C@H](C(=O)NCc3ccc(F)cc3)[C@H](c3ccc(O)cc3)N2C1=O,0.0137
11,C=CCNC(=O)[C@H]1[C@@H]2C(=O)O[C@@H](c3ccccc3)[C@@H](c3ccccc3)N2[C@@H](c2ccc(O)cc2)[C@]12C(=O)N(C(=O)OCCOC)c1ccc(C#CC3(O)CCCCCC3)cc12,0.0026
12,COCCOC(=O)N1C(=O)[C@@]2(c3cc(C#CCC(C(=O)OC)C(=O)OC)ccc31)[C@H](C(=O)N1CCCCCCC1)[C@H]1C(=O)O[C@H](c3ccccc3)[C@H](c3ccccc3)N1[C@@H]2c1ccc(O)cc1,1.06
13,O=[N+]([O-])c1ccc(C[n+]2ccc(-c3ccc(CO)cc3)cc2)o1,-0.129
14,CN1C(=O)C2C=CC(C(O)COCc3ccccc3)N(Nc3ccccc3)C2C1=O (stereo not given),0.147
15,COC(=O)[C@@]1(Cc2ccc(OC)cc2)[C@H]2c3cc(C(=O)N4CCCC4)n(CCc4ccc(O)c(OC)c4)c3C[C@H]2CN1C(=O)c1ccccc1,0.128
16,C=C(CCCC)/C(=C/C[C@H](OC(=O)c1ccncc1)c1ccc(CO)o1)c1cc(C(=O)OC)ccc1OC,0.0123
17,C[C@@H]1ON(c2ccccc2)[C@H](c2ccccc2)[C@H]1C(=O)N1C(=O)OC[C@H]1Cc1ccccc1,-0.166
